Laboratory results reported in PubChem BioAssay (NCATS).
Results filed as inconclusive are left out. Activity calls are given as the source filed them. Unless noted, calls come from the whole dose curve; as a rule, active = well fitted curve in either direction with a large enough effect (not every such curve was filed as active); inconclusive = small, poorly fitted or top-dose-only effect, or another doubt; inactive = flat fitted curve, though single readings scatter.

Tests used:
[1] = target: Lysosomal acid glucosylceramidase (Homo sapiens) (UniProt P04062); assay: Glucocerebrosidase-p2 (AID 348; in the data active = potency below about 10 µM; note: potency is the fitted concentration of half-maximal effect); details: purified GBA, blue fluorogenic substrate, 40 min
Lysosomal acid glucosylceramidase (Homo sapiens), sequence (P04062 whole entry, looked up): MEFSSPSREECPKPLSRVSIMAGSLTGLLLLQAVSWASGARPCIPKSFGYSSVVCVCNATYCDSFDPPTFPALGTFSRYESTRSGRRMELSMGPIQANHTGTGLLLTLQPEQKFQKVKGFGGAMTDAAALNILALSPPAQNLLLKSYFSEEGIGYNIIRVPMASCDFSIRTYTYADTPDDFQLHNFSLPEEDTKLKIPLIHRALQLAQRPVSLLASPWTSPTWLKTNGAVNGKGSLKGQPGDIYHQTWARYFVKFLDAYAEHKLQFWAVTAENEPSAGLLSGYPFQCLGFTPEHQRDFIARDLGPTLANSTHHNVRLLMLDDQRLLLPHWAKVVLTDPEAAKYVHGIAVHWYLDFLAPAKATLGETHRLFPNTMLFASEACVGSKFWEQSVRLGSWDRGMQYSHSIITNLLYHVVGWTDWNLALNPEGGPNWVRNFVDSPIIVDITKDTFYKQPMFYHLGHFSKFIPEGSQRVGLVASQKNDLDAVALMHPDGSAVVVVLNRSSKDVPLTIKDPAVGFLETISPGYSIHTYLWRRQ
Method in brief: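 Normal human glucocerebrosidase (0.2 nM) with blue fluorogenic substrate (80 uM final) in citrate/phosphate pH 5.9 with 10mM sodium taurocholate, 0.01% tween-20; 40 min RT, NaOH/glycine stop; fluorescence Ex 365/Em 440; AC50 from a titration from 0.6 nM upwards.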

[2] = AP1 Signaling Pathway (AID 357); details: ME-180 AP-1-bla reporter, EGF-induced, beta-lactamase ratio, 5 h; at 7.69 µM (top of the series) unless noted;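 note: ME-180 reporter cells stimulated with EGF at its EC50 level; % is set by controls: 0 for no effect and ±100 for the full control effect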
Method in brief: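 Modulation of EGF-driven AP-1 transcription was assessed with a beta-lactamase reporter in ME-180 cells. Compound and EC50 EGF were co-incubated 5 hours at 37 °C before 2.5-hour CCF4 loading at room temperature and dual-emission reading.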

[3] = target: Cytochrome P450 1A2 (Homo sapiens) (UniProt P05177); assay: p450-cyp1a2 (AID 410; calls by dose curve; note: potency is the fitted concentration of half-maximal effect;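 for activity change, negative = inhibition: -100% = full effect of reference inhibitor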); details: recombinant CYP1A2, luciferin-ME demethylation, luminescence; series mostly up to 11.4 µM
Cytochrome P450 1A2 (Homo sapiens), sequence (P05177 whole entry, looked up): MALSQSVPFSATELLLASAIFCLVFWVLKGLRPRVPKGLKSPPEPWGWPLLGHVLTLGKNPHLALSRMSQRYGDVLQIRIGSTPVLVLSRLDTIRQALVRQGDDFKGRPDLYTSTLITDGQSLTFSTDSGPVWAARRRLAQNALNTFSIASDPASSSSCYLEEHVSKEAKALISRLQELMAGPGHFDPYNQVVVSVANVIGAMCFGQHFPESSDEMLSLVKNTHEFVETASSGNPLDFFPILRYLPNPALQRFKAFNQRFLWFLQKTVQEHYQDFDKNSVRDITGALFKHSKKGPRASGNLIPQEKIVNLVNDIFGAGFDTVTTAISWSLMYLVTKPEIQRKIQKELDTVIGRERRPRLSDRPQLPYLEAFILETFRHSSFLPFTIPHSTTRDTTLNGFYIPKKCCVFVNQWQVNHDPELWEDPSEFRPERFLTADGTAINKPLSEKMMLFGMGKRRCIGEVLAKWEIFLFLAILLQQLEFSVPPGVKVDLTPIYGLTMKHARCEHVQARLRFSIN
Method in brief: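 Read-out is luminescence from luciferin produced by CYP1A2 demethylation of Luciferin-ME (100uM, at Km). Detection reagent stopped the 60 min NADPH-dependent reaction; signals were normalized to 57 uM furafylline.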

[4] = NFAT Signaling Pathway (AID 444); details: Jurkat NFAT-bla M1, carbachol, beta-lactamase ratio, 5 h; at 7.69 µM (top of the series) unless noted;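 note: carbachol stimulus at about its EC50 of 1 µM final; % is set by controls: 0 for no effect and ±100 for the full control effect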
Method in brief: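 Jurkat cells with NFAT-driven β-lactamase reporter and co-expressed M1 receptor, stimulated with carbachol (final 1 uM, ~EC50), compound titration, 5 h at 37 °C. CCF4 loaded 1 h at RT; 460/530 nm ratio gave %activity and AC50.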

[5] = Stat Signaling Pathway (AID 446); details: ME-180 (cervical carcinoma) SIE beta-lactamase reporter, IL-6 stimulated, 5 h; at 7.69 µM (top of the series) unless noted;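 note: ME-180 cervical cancer cells given 40 pM IL-6 alongside compound; SIE-controlled beta-lactamase reporter measured as 460/530 nm FRET emission ratio; % is set by controls: 0 for no effect and ±100 for the full control effect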
Method in brief: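 Normalization used AC90 stimulation (300 pM IL-6) and AC90 inhibition (125 nM pan-JAK inhibitor at 40 pM IL-6). The underlying signal is SIE-driven beta-lactamase in ME-180 cells after 5 h IL-6 exposure with compound.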

[6] = target: Glucocorticoid receptor (Homo sapiens) (UniProt P04150); assay: GR-GFP Redistribution (AID 450;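 active = compounds whose dose series gives a full or clear partial fitted curve of increased nuclear translocation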; note: potency is the fitted concentration of half-maximal effect); details: U2OS GR-GFP nuclear translocation, laser cytometry, 2 h
Glucocorticoid receptor (Homo sapiens), sequence (P04150 whole entry, looked up, the tested form may be a part): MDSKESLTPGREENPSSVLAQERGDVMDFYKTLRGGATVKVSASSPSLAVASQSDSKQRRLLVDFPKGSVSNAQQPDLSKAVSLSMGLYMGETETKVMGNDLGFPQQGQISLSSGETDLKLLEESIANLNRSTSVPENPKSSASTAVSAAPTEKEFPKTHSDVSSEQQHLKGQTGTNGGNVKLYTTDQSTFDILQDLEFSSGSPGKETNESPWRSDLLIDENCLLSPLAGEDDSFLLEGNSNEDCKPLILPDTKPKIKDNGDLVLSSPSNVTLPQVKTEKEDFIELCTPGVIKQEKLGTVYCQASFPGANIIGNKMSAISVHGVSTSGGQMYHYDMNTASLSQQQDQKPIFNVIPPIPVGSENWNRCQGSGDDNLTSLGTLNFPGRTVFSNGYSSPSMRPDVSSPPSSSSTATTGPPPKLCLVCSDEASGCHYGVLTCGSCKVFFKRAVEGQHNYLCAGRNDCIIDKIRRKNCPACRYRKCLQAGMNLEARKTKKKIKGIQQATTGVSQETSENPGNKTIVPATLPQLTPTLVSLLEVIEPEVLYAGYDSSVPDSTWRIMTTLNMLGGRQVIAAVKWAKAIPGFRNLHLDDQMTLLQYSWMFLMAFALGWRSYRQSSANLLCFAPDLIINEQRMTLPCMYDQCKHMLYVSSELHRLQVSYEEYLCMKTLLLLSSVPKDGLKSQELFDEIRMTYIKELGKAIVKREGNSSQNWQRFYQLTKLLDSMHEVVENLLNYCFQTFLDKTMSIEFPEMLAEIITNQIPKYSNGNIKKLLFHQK

[7] = target: Glucocorticoid receptor (Homo sapiens) (UniProt P04150); assay: GR-EFC Redistribution (AID 451; calls by dose curve; note: potency is the fitted concentration of half-maximal effect); details: CHO-K1 GR-EFC translocation, beta-gal luminescence, 2 h
Method in brief: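 CHO-K1 cells expressing nuclear EA and GR-ED fragments of b-gal; compounds titrated up to 46 uM final, 2 h at 37 C. GR nuclear translocation read as complemented b-gal luminescence after 1 h RT detection.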

[8] = target: Mitogen-activated protein kinase 10 (Mus musculus) (UniProt Q61831); assay: JNK3 AlphaScreen Assay (AID 530); details: JNK3 lysate, c-Jun phosphorylation; series mostly up to 11.4 µM;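 note: kinase came from lysate of stimulated human HepG2 cells; signal reports phosphorylation of biotinylated GST-cJun 1-79 at Ser73 with 10 µM ATP; % is set by controls: 0 for no effect and ±100 for the full control effect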
Method in brief: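 HepG2 lysate (IL-1b/TNFa pre-activated) + biotin-GST-cJun 1-79 + anti-pSer73 cJun; cpd titration, 15 min RT; ATP 10 uM start; Tris pH 7.6, MgCl2, DTT, vanadate; beads in EDTA buffer; AlphaScreen.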

[9] = target: 3',5'-cyclic-AMP phosphodiesterase 4B (Homo sapiens) (UniProt Q07343); assay: qHTS Assay for Inhibitors of PDE-IV (AID 607; active = well fitted activation curve with a large enough effect in the main read-out, with a control signal flat, not every such curve was filed as active; note: % of control where 0% means no effect); details: HEK293 ACTOne CNG channel cells, membrane potential fluorescence; series mostly up to 22.9 µM
3',5'-cyclic-AMP phosphodiesterase 4B (Homo sapiens), sequence (Q07343 whole entry, looked up): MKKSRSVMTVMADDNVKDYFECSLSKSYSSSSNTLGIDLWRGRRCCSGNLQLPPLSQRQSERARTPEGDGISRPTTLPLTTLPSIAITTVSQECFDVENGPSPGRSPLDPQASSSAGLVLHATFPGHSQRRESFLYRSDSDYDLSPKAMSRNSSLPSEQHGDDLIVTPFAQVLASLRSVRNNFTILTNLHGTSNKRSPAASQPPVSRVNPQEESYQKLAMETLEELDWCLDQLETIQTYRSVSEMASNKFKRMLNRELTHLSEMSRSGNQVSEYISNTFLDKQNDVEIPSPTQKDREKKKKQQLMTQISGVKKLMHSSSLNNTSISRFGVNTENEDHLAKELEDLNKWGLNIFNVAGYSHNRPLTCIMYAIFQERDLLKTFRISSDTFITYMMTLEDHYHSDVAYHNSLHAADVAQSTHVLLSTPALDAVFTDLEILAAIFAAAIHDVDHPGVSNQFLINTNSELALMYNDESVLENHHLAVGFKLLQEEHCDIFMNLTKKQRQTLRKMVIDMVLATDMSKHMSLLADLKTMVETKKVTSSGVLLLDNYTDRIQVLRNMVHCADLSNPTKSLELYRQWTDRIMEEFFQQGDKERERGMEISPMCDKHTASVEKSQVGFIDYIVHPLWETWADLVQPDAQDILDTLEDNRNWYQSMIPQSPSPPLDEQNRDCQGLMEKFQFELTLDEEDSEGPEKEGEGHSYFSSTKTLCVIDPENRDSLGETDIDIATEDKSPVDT
Method in brief: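 HEK293 ACTOne cells with CNG channel (1000/well), endogenous PDE4; membrane potential dye, compounds up to 22.9 uM final. Fluorescence Ex 535/Em 590; RO 20-1724 (100 uM final) as reference.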

CN1CCN(CCCBr)CC1
inactive: Potency [1] > 11.4 µM | activity change, negative = inhibition [2] 5.14% | Potency [3] | activity change, negative = inhibition [4] 10.6% | activity, negative = inhibition [5] -3.86% | Potency [6] > 46 µM | Potency [7] > 9.22 µM | Potency [8] | Potency [9]

CC(=O)C=NCC(=O)O
inactive: Potency [1] > 11.4 µM | activity change, negative = inhibition [2] -0.671% | Potency [3] | activity change, negative = inhibition [4] 3.49% | activity, negative = inhibition [5] -0.18% | Potency [6] > 46 µM | Potency [7] > 9.22 µM | Potency [8] | Potency [9]

O=C(O)[C@H]1[C@H](C(=O)O)[C@H](C(=O)O)C[C@@H]1C(=O)O
inactive: Potency [1] > 11.4 µM | activity change, negative = inhibition [2] -1.4% | Potency [3] | activity change, negative = inhibition [4] 2.63% | activity, negative = inhibition [5] 4.24% | Potency [6] > 46 µM | Potency [7] > 9.22 µM | Potency [8] | Potency [9]

Cc1cc(CN2CCCCC2)c(O)c(CN2CCCCC2)c1
inactive: Potency [1] > 11.4 µM | activity change, negative = inhibition [2] 25.8% | activity change, negative = inhibition [3] -18.8% [at 2.29 µM] | activity change, negative = inhibition [4] -21.4% | activity, negative = inhibition [5] -1.32% | Potency [6] > 46 µM | Potency [7] > 9.22 µM | Potency [8] | Potency [9]

N#CC[N+]1(Cc2ccccn2)CCCC1
inactive: Potency [1] > 11.4 µM | activity change, negative = inhibition [2] -12.2% | activity change, negative = inhibition [3] 3.4% [at 2.29 µM] | activity change, negative = inhibition [4] 0.385% | activity, negative = inhibition [5] -1.41% | Potency [6] > 46 µM | Potency [7] > 9.22 µM | Potency [8] | Potency [9]

CCOC(=O)[C@@H](O)Cc1cnc2ccccc2n1
active: Potency [3] 3.16 µM
inactive: Potency [1] > 11.4 µM | activity change, negative = inhibition [2] 5.54% | activity change, negative = inhibition [4] -6.57% | activity, negative = inhibition [5] -5.21% | Potency [6] > 46 µM | Potency [7] > 9.22 µM | Potency [8] | Potency [9]

[O-][N+]1(CC[N+]2([O-])CCCCC2)CCCCC1
inactive: Potency [1] > 11.4 µM | activity change, negative = inhibition [2] -8.89% | Potency [3] | activity change, negative = inhibition [4] 2.18% | activity, negative = inhibition [5] -8.8% | Potency [6] > 46 µM | Potency [7] > 9.22 µM | Potency [8] | Potency [9]

O=C1CCC(c2ccccc2)(c2ccccc2)CC1
inactive: Potency [1] > 11.4 µM | activity change, negative = inhibition [2] 5.18% | Potency [3] | activity change, negative = inhibition [4] -2.6% | activity, negative = inhibition [5] 1.75% | Potency [6] > 46 µM | Potency [7] > 9.22 µM | Potency [8] | Potency [9]

Cn1ncc2c(Cl)ncnc21
inactive: Potency [1] > 11.4 µM | activity change, negative = inhibition [2] 2.44% | Potency [3] | activity change, negative = inhibition [4] 17.9% | activity, negative = inhibition [5] 13.8% | Potency [6] > 46 µM | Potency [7] > 9.22 µM | Potency [8] | Potency [9]

O=c1c[n+](CC[n+]2cc(=O)o[nH]2)[nH]o1
inactive: Potency [1] > 11.4 µM | activity change, negative = inhibition [2] 2.98% | activity change, negative = inhibition [4] 12.3% | activity, negative = inhibition [5] 4.21% | Potency [6] > 46 µM | Potency [7] > 9.22 µM | Potency [8] | Potency [9]
active: Potency [3] 2.51 µM

C[C@@]1(CCOCc2ccccc2)NC(=O)NC1=O
inactive: Potency [1] > 11.4 µM | activity change, negative = inhibition [2] 7.73% | Potency [3] | activity change, negative = inhibition [4] -2.8% | activity, negative = inhibition [5] 8.58% | Potency [6] > 46 µM | Potency [7] > 9.22 µM | Potency [8] | Potency [9]

N[C@@H](Cc1cccc([N+](=O)[O-])c1)C(=O)O
inactive: Potency [1] > 11.4 µM | activity change, negative = inhibition [2] -0.119% | Potency [3] | activity change, negative = inhibition [4] 0.16% | activity, negative = inhibition [5] 0.761% | Potency [6] > 46 µM | Potency [7] > 9.22 µM | Potency [8] | Potency [9]

CN[C@@H]1NC(=O)c2ccccc2N1Cc1ccc(F)cc1
inactive: Potency [1] > 11.4 µM | activity change, negative = inhibition [2] 4.91% | activity change, negative = inhibition [3] -7.6% [at 2.29 µM] | activity change, negative = inhibition [4] 7.06% | activity, negative = inhibition [5] 4.09% | Potency [6] > 46 µM | Potency [7] > 9.22 µM | Potency [8] | Potency [9]

O=C(O)[C@@H]1CCN(Cc2oc(CO)cc(=O)c2O)C1
inactive: Potency [1] > 11.4 µM | activity change, negative = inhibition [2] 6.76% | activity change, negative = inhibition [4] -8.96% | activity, negative = inhibition [5] 16.1% | Potency [6] > 46 µM | Potency [7] > 9.22 µM | Potency [8] | Potency [9]
active: Potency [3] 10 µM

CCOc1ccccc1Nc1ccc(N)cc1S(=O)(=O)O
inactive: Potency [1] > 11.4 µM | activity change, negative = inhibition [2] 6.02% | activity change, negative = inhibition [3] -12.6% [at 2.29 µM] | activity change, negative = inhibition [4] -5.87% | activity, negative = inhibition [5] -1.52% | Potency [6] > 46 µM | Potency [7] > 9.22 µM | Potency [8] | Potency [9]

N[C@@H](CSCc1ccccc1)C(=O)O
inactive: Potency [1] > 11.4 µM | activity change, negative = inhibition [2] 14.5% | Potency [3] | activity change, negative = inhibition [4] 3.49% | activity, negative = inhibition [5] -2.8% | Potency [6] > 46 µM | Potency [7] > 9.22 µM | Potency [8] | Potency [9]
